# Data taken from PubChem BioAssay AID488859 (Sanford-Burnham Center for Chemical Genomics, 2010).
# The whole screen tested about 1,400 compounds, of which about 970 (69%) were called active. About 5% were inconclusive and are not listed. Cut-off read from the data, not from the text of the source: active = inhibition above about 45%; inconclusive = no clear call, values can overlap the other calls; inactive = below that. So high a share suggests a set chosen from earlier hits. A selection follows.
# Target: Ubiquitin-conjugating enzyme E2 N (Homo sapiens) (UniProt P61088)
# Test: retested blockers of UBC13 chain formation – biochemical, TR-FRET, single concentration, confirmation (AID 488859)
# Conditions: UBC13 polyubiquitination, at 10 µM, hits give high values
# Sequence of Ubiquitin-conjugating enzyme E2 N (Homo sapiens) (P61088 whole entry, looked up): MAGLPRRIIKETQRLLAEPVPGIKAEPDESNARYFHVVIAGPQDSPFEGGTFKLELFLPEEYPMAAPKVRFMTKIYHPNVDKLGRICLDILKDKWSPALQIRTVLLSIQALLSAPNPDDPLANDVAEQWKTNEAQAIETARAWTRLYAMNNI
row,Structure (SMILES),inhibition
1,COc1ccccc1NC(=O)CSc1nnc(-c2ccoc2C)n1CCc1ccccc1,94.4% (active)
2,COc1ccc(/C=N\NC(=O)c2sc(N)nc2C)cc1OC,110% (active)
3,Cc1cccc(OCC(O)CN2CCN(CCN3C(=O)c4cccc5cccc(c45)C3=O)CC2)c1C (stereo not drawn),101% (active)
4,COc1ccc2sc(-c3ccc(S(C)(=O)=O)cc3)c(C#Cc3cncn3C)c2c1,29.5% (inactive)
5,CCOC(=O)c1ccc(NC(=O)c2nc[nH]c2C(=O)NCc2ccccc2)cc1,25.1% (inactive)
6,c1ccc2c(CCN3CCNC[C@H]3Cc3cccc4ccccc34)cccc2c1,44.3% (inactive)
7,CN(C)CCCN(C(=O)c1ccc(S(=O)(=O)N2CCCCCC2)cc1)c1nc2cc3c(cc2s1)OCCO3,110% (active)
8,Cc1cccc(-n2cnc(C(=O)NNC(=S)Nc3ccccc3)c2)n1,107% (active)
9,CCOC(=O)c1cccc(NS(=O)(=O)c2c(C(=O)N3CCCCCC3)c(C)n(C)c2C)c1,43.9% (inactive)
10,CC[C@@H](C)[C@@H]1CN([C@@H](C)CN2CCC[C@H]2CN2C(N)=NC[C@H]2C(C)C)C(=N)N1CCc1ccc(Cl)c(Cl)c1,38.2% (inactive)
11,C#CCOCCOCCOCCNc1nc(N2CCN(C(=O)CCCCCCCCCCNC(=O)[C@H]([C@@H](C)CC)n3cc(CCCCN=C(N)N)nn3)CC2)nc(N2CCN(C(=O)CCCCCCCCCCNC(=O)[C@H](CO)n3cc(CCCSC)nn3)CC2)n1,121% (active)
12,CCN(CC)CCC(c1cc(OC)c(OC)c(OC)c1)c1c(OC)cc(OC)c2c(-c3ccccc3)cc(=O)oc12 (stereo not drawn),35.1% (inactive)
13,COc1ccnc2c1c(=O)n(Cc1cccc(F)c1)c(=O)n2C,52.3% (active)
14,CN(C)CCCN(C(=O)c1ccc(S(=O)(=O)N2CCCCCC2)cc1)c1nc2ccc(Br)cc2s1,107% (active)
15,CN(C(=O)CN(CCO)CC(=O)N(C)C(C)(C)Cc1ccccc1)C(C)(C)Cc1ccccc1,44.3% (inactive)
16,CCN(CC)CCNC(=O)c1ccc(NC(=O)c2cc(-c3ccncc3)nc3ccccc23)cc1,91.5% (active)
17,COc1ccc(N(C(=O)c2snc(C(N)=O)c2N)C(C(=O)NC2CCCC2)c2ccco2)cc1OC (stereo not drawn),96.8% (active)
18,CC(=O)NC(=S)NNC(=O)c1ccc(Br)cc1,89.8% (active)
19,O=C(CCCCCN1C(=O)c2cccc3cccc(c23)C1=O)NCc1ccco1,50.7% (active)
20,CCOC(=O)[C@@H]1[C@H]2COc3cc(OC)ccc3[C@H]2N2C(=O)N(c3ccc(F)cc3)C(=O)[C@]12C,1.2% (inactive)
21,OCCNc1nc(Nc2ccc(Cl)c(Cl)c2)nc2ccccc12,92% (active)

row,Structure (SMILES),inhibition
1,NC(N)=Nc1nc(-c2ccccc2)c2cc(Cl)ccc2n1,79.9% (active)
2,CCOC(=O)C1=C(c2ccccc2)O/C(=C(/C(=O)OC)C(F)(F)F)S1,42.4% (inactive)
3,COc1ccc(C(CNC(=O)c2cccc(NS(=O)(=O)c3ccc(C)c(F)c3)c2)N2CCCC2)cc1 (stereo not drawn),94.5% (active)
4,Cc1c(CN2CCC(CO)(CCOc3ccccc3)CC2)[nH]c2ccc(Cl)cc12,74% (active)
5,CN1CCN(CCCNC(=O)c2ccc(/C=C3\Oc4ccccc4N(Cc4ccc(Cl)cc4)C3=O)cc2)CC1,111% (active)
6,CSCCC(NC(=O)c1ccc(Cl)cc1Cl)C(=O)NNC(=O)c1csc(N2CCOCC2)n1 (stereo not drawn),55.6% (active)
7,C[C@@H](CN1CCC[C@H]1CN1C(N)=NC[C@@H]1Cc1ccccc1)N1C[C@@H](Cc2ccccc2)N(CCCC2CCCC2)C1=N,58.5% (active)
8,COc1ccc(C(CNC(=O)c2ccc(S(=O)(=O)Nc3ccccc3F)cc2)N(C)C)cc1 (stereo not drawn),114% (active)
9,Cc1ccc(C(=O)N/C(=C/c2ccc(-c3cccc([N+](=O)[O-])c3)o2)C(=O)NCCCN(C)C)cc1,78% (active)
10,CCN(CC(=O)NCc1cccs1)C(=O)c1cccc(S(=O)(=O)Nc2ccccc2OC)c1,106% (active)
11,O=S(=O)(c1ccc(NC(=S)NN=C(C2CC2)C2CC2)cc1)N1CCOCC1,60.4% (active)
12,CCOc1ccc(N(C(=O)c2snc(C(N)=O)c2N)C(C(=O)NCC2CCCO2)c2c[nH]c3ccccc23)cc1 (stereo not drawn),100% (active)
13,NC(=O)NC(CC(=O)NNC(=O)c1ccccn1)c1ccc(Cl)cc1 (stereo not drawn),95.3% (active)
14,CCCOc1ccc(Cl)cc1Nc1nc(NCCO)nc(N2CCCC2)n1,16.5% (inactive)
15,COc1ccc(-n2nnnc2-c2nc3ccccc3s2)cc1,51.1% (active)
16,Cc1ccc(N(C(=O)c2snc(C(N)=O)c2N)C(C(=O)NCC2CCCO2)c2c[nH]c3ccccc23)cc1 (stereo not drawn),70.6% (active)
17,CCOc1ccc2nc(N(CCCN(C)C)C(=O)c3ccc(C(=O)c4ccccc4)cc3)sc2c1,111% (active)
18,C#CCOCCOCCOCCNc1nc(N2CCN(C(=O)C(Cc3ccc(O)cc3)n3cc(C(N)CC(C)C)nn3)CC2)nc(N2CCN(C(=O)C(Cc3ccc(O)cc3)n3cc(C(N)C(C)CC)nn3)CC2)n1 (stereo not drawn),23.8% (inactive)
19,C=C1c2c(Cl)ccc(O)c2C(O)=C2C(=O)[C@]3(O)C(O)=C(C(N)=O)C(=O)[C@@H](N(C)C)[C@@H]3[C@@H](O)C12 (stereo partly drawn),50.8% (active)
20,CCC(C(=O)NC1CCCC1)N(C(=O)c1snc(C(N)=O)c1N)c1ccc2c(c1)OCCO2 (stereo not drawn),95% (active)
21,CCCC[C@@H]1CN=C(N)N1CCc1cc(C(F)(F)F)cc(C(F)(F)F)c1,55.4% (active)

row,Structure (SMILES),inhibition
1,Cc1ncc(CO)c(/C=N/NC(=O)c2cccc(S(=O)(=O)N3CCCC3)c2)c1O,32.9% (inactive)
2,NC[C@H](Cc1ccccc1)NCCc1cc(C(F)(F)F)cc(C(F)(F)F)c1,40.1% (inactive)
3,C#CCOCCOCCOCCNc1nc(N2CCN(C(=O)C([C@@H](C)CC)n3cc(C(N)COC(=O)C(F)(F)F)nn3)CC2)nc(N2CCN(C(=O)[C@H](CCCCN)n3cc(C(N)CC(C)C)nn3)CC2)n1 (stereo partly drawn),103% (active)
4,COC(=O)c1cc(-c2cccs2)nc2ccccc12,18.1% (inactive)
5,Cc1ccccc1C(=O)OC1OC(=O)C(Cl)=C1Nc1ccccc1 (stereo not drawn),88.9% (active)
6,Cc1ccc(NC(=O)c2cnc(SCC(=O)NCC3CCCO3)n(C)c2=O)cc1 (stereo not drawn),95.9% (active)
7,O=C(COC(=O)Cn1cnc2ccccc2c1=O)NCc1ccccc1Cl,57.6% (active)
8,CN(C)CC(O)COc1ccc(C(C)(C)c2ccc(OCC(O)CN(C)C)cc2)cc1 (stereo not drawn),60.5% (active)
9,COc1ccc2sc(-c3ccccc3OC)c(-c3ccc(OCCN4CCCC4)cc3)c2c1,54.8% (active)
10,CC1CN(C(=O)CCC(=O)NCCCN2CCC(Cc3ccccc3)CC2)c2cc(Cl)ccc2O1 (stereo not drawn),87.8% (active)
11,O=c1c2c(nc3n1CCCCC3)sc1c(O)cccc12,104% (active)
12,Cc1cccc(-c2nc3ccc(C(=O)NCCN4CCN(C)CC4)cc3nc2-c2cccc(C)c2)c1,72.8% (active)
13,CC(C)n1cnc2c(Nc3cccc(Cl)c3)nc(N(CCO)CCCO)nc21,30.6% (inactive)
14,CCOC(=O)N1CCN(C(=O)Cc2ccc(-n3c(=S)[nH]c4ccccc4c3=O)cc2)CC1,37.3% (inactive)
15,C#CCOCCOCCOCCNc1nc(N2CCN(C(=O)C([C@@H](C)O)n3cc([C@@H](N)CCCCN)nn3)CC2)nc(N2CCN(C(=O)[C@H](CCCCN)n3cc(CN)nn3)CC2)n1 (stereo partly drawn),113% (active)
16,COc1cccc2sc3cc(NCC[C@@H]4CCCN4C)ccc3c(=O)c12,41.3% (inactive)
17,C#CCOCCOCCOCCNc1nc(N2CCN(C(=O)[C@H](CCCCN)n3cc([C@@H](N)C(C)CC)nn3)CC2)nc(N2CCN(C(=O)[C@H](Cc3ccc(O)cc3)n3cc([C@@H](N)C(C)CC)nn3)CC2)n1 (stereo partly drawn),105% (active)
18,CN(C)c1ccnc2sc3c(=O)n(Cc4ccccc4)cnc3c12,57.1% (active)
19,c1ccc(C[C@H]2CNCCN2CCC23CC4CC(CC(C4)C2)C3)cc1,42.5% (inactive)
20,CCN1CCN(CCNC(=O)c2ccc(/C=C3/Sc4ccccc4N(Cc4cccc(C)c4)C3=O)cc2)CC1,85.6% (active)
21,Cc1ccc(NC2=C(Cl)C(=O)OC2OC(=O)c2ccccc2C)cc1 (stereo not drawn),62% (active)

row,Structure (SMILES),inhibition
1,NC(N)=N/N=C/c1ccc(OCc2ccc(Cl)cc2Cl)cc1,121% (active)
2,CCCCN(C)CCCNC(=O)c1cc(-c2cccs2)nc2ccccc12,45.7% (active)
3,COc1cccc(N(C(=O)c2snc(C(N)=O)c2N)C(C(=O)NCC2CCCO2)c2c[nH]c3ccccc23)c1 (stereo not drawn),57.9% (active)
4,COc1cccc(Cn2cnc3c([N+](=O)[O-])c(C)c(C)cc32)c1,63.7% (active)
5,CN1CCC(CN)(N2CCN(c3ccccc3)CC2)CC1,48.6% (active)
6,CCN1C(=NCc2ccc(OC)cc2)N[C@@H](CCc2ccccc2)[C@H](C(=O)NCc2ccc(OC)cc2)[C@H]1C,34.8% (inactive)
7,Cc1ccc(-c2noc(CCC(=O)Nc3ccccc3N3CCN(C)CC3)n2)cc1,92.8% (active)
8,O=c1cc(CO)oc(C(Nc2cccc([N+](=O)[O-])c2)c2ccccn2)c1O (stereo not drawn),39.1% (inactive)
9,CCCCCCCCCCOC(=O)Cn1c(COc2cccc(OC)c2)[n+](C)c2ccccc21,63.8% (active)
10,C#CCOCCOCCOCCNc1nc(N2CCN(C(=O)CCCCCCCCCCNC(=O)Cn3cc(CCCCCN)nn3)CC2)nc(N2CCN(C(=O)CCCCCCCCCCNC(=O)[C@H](CO)n3cc(CCCSC)nn3)CC2)n1,129% (active)
11,CCOCCCNC(=O)c1cn(CC(C)C)c(=O)c2c1c1ccccc1n2C,37.9% (inactive)
12,O=c1cc(CO)oc(C(Nc2cccc(C(F)(F)F)c2)c2ccccn2)c1O (stereo not drawn),88.9% (active)
13,CC1(C)Cc2ccccc2-c2[nH]c(=S)[nH]c(=O)c21,26.2% (inactive)
14,C#CCOCCOCCOCCNc1nc(N2CCN(C(=O)CCCCCCCCCCNC(=O)[C@H](CCCCN)n3cc(C)nn3)CC2)nc(N2CCN(C(=O)CCCCCCCCCCNC(=O)[C@H](CO)n3cc(CCCSC)nn3)CC2)n1,121% (active)
15,Cc1ccc(C(C(=O)NCC2CCCO2)N(C(=O)c2snc(C(N)=O)c2N)c2ccc(C(C)C)cc2)o1 (stereo not drawn),30.4% (inactive)
16,CCCCN(CCCC)CCC(O)c1cc2c(Cl)cc(Cl)cc2c2cc(C(F)(F)F)ccc12 (stereo not drawn),56.5% (active)
17,O=C(CCCCCn1c(=O)[nH]c2ccccc2c1=O)NCCc1c[nH]c2ccccc12,67.3% (active)
18,Cn1c(C(=O)NCCCN2CCN(c3cccc(Cl)c3)CC2)cc2c(=O)n(C)c3ccccc3c21,38.7% (inactive)
19,Cc1cc(C)c(NC(=O)C[N+](C)(C)CC(O)COc2cccc3ccccc23)c(C)c1 (stereo not drawn),60.3% (active)
20,CC1CC(C)(C)n2c(O)c(N=NC(N)=S)c3cccc1c32 (stereo not drawn),107% (active)
